# Test results reported in PubChem BioAssay AID651640 (Broad Institute, 2012).
# Screen size: about 350,000 compounds; about 6,000 (1.7%) were called active. Another 5% or so got no clear call; they are omitted. Shown is part of a subset that was picked to be rich in actives. Values without a mark were called inactive. Rule as the data show it: active = CPE inhibition above about 20% (passing the limit was not always enough); inconclusive = no clear call, values can overlap the other calls; tested in BHK-21 cells.
# Test: protection of cells from dengue 2 killing – plate reader, single concentration, primary screen (AID 651640);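 also: 0% = median of neutral control wells and 100% = median of positive control wells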
# Details: DENV2-infected cells, cytopathic effect rescue, at 9.99 µM, active compounds read high
row,Compound,CPE inhibition
1,CO[C@@H]1CN(C)C(=O)c2cc(NC(=O)C3CC3)ccc2OC[C@@H](C)N(Cc2ccc(F)cc2)C[C@@H]1C,3.49%
2,C[C@H]1CN([C@@H](C)CO)C(=O)Cc2cc(NC(=O)C3CCCCC3)ccc2O[C@H]1CN(C)C(=O)Nc1ccc(C(F)(F)F)cc1,-1.37%
3,C[C@@H]1CN([C@H](C)CO)C(=O)c2cc(NC(=O)CCN3CCOCC3)ccc2O[C@H]1CN(C)Cc1ccc(Oc2ccccc2)cc1,25.3% (active)
4,N#C[C@@H]1[C@@H](c2ccc(C#Cc3cccc(F)c3)cc2)[C@@H](CO)N1C(=O)C1CCC1,-2.98%
5,CC(C)NC(=O)N(C)C[C@H]1Oc2ccc(N(C)C)cc2C(=O)N([C@@H](C)CO)C[C@H]1C,-2.75%
6,C[C@H](O)C#Cc1cnc2c(c1)C(=O)N([C@H](C)CO)C[C@H](C)[C@@H](CN(C)C(=O)Nc1ccc(F)cc1)O2,8.69%
7,COc1ccc(NC(=O)Nc2cccc3c2O[C@H](CN(C)S(=O)(=O)c2ccc(F)cc2)[C@H](C)CN([C@H](C)CO)C3=O)cc1,-3.75%
8,CO[C@H]1CN(C)C(=O)c2cc(NS(=O)(=O)c3ccccc3)ccc2OC[C@H](C)NC[C@@H]1C,27.3% (active)
9,C[C@@H]1CN([C@H](C)CO)S(=O)(=O)c2ccc(C#C[C@@H](C)O)cc2O[C@H]1CN(C)C(=O)C1CCCCC1,-8.28%
10,C[C@@H]1CN([C@@H](C)CO)C(=O)Cc2cc(NC(=O)Cc3ccccc3)ccc2O[C@H]1CN(C)Cc1ccc(C(=O)O)cc1,-5.69%
11,Cc1ccc(S(=O)(=O)Nc2ccc3c(c2)C(=O)N([C@@H](C)CO)C[C@H](C)[C@@H](CN(C)C(=O)Nc2ccc(F)cc2)OCCCC[C@H](C)O3)cc1,0.458%
12,C[C@@H]1CN([C@@H](C)CO)C(=O)c2cccc(NC(=O)C3CC3)c2O[C@@H]1CN(C)C,11.8%
13,Cc1noc(C)c1S(=O)(=O)N(C)C[C@@H]1OCCCC[C@@H](C)Oc2ccc(NC(=O)Nc3ccccc3)cc2C(=O)N([C@H](C)CO)C[C@@H]1C,3.34%
14,O=C(C[C@H]1CC[C@H]2[C@@H](COC[C@@H](O)CN2S(=O)(=O)c2ccc(Cl)cc2)O1)NCCN1CCCCC1,23.7% (active)
15,O=C(CC1CC1)N1[C@@H]2CN(S(=O)(=O)c3ccccc3F)c3ccccc3[C@@H]2[C@@H]1CO,2.67%
16,COc1cccc(S(=O)(=O)N[C@H]2CC[C@H](CC(=O)NC3CCC3)O[C@H]2CO)c1,-5.34%
17,COCc1cn(CC[C@@H]2CC[C@@H](NC(=O)Nc3ccc(C(F)(F)F)cc3)[C@H](CO)O2)nn1,2.57%
18,CC/C=C/C(=O)N1CC2(CC(c3cccc(NC(=O)CC)c3)=NO2)C[C@H]1C(N)=O (some centres undefined),-7.83%
19,C[C@@H]1CN([C@H](C)CO)C(=O)c2cccc(NS(=O)(=O)c3ccc(Cl)cc3)c2O[C@@H]1CN(C)C(=O)Nc1cccc2ccccc12,-5.49%
